Measured values from PubChem BioAssay.

assay: TLR3 IRF3 reporter activation blockers – cell-based, poly I:C stimulus, luciferase, 10K MLSCN set, primary screen (AID 602277); conditions: HEK293-TLR3 RL24 IRF3 luciferase reporter, at 10 µM, hits give high values;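 active means inhibition of the reporter signal at or above 50%; inactive means inhibition below 50%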

inhibition, inactive:
Cc1ccc(Cn2ncc3c(NCCCN4CCOCC4)ncnc32)cc1 11.4%
C/C(N)=C(/C#N)C(=O)COC(=O)COc1ccc(Cl)cc1 23.1%
Nc1c(C(=O)NCCc2ccccc2)nnn1Cc1ccccc1 -13.7%
Cc1ccc(-n2c(Cc3cccn3C)nnc2SCC(=O)NCc2ccc3c(c2)OCO3)cc1 26.7%
COc1ccc(/C=N/n2c(=O)[nH]c3c([nH]c4ccc(C)cc43)c2=O)cc1CN1CCOCC1 11.2%
C=CCn1c(C)cc(C(=O)CSc2nc3ccccc3c(=O)[nH]2)c1C -75.7%
O=C(NCc1ccco1)C1CCN(S(=O)(=O)N2CCC3(CC2)OCCO3)CC1 6.88%
CCOC(=O)c1c(C)oc2ccc(OCC(=O)N(CC)CC)cc12 7.27%
COc1ccc(-c2cc(C(=O)NCc3ccc(Cl)cc3)no2)cc1OC -8.76%
O=C(Nc1cccnc1N1CCOCC1)c1ccco1 10.7%
COc1ccc2c(-c3cccnc3)cc(=O)[nH]c2c1 26.1%
CC1(C)CC(=O)C2=C(C1)Nc1nc(SCCN3CCOCC3)[nH]c(=O)c1C2c1cccs1 (centres undefined) -12.2%
CCOc1ccc(C(=O)N(Cc2ccc(N(C)C)cc2)C2CCS(=O)(=O)C2)cc1 (centres undefined) 23.5%
CC(C)Oc1ccc(-c2nn(-c3ccccc3)cc2/C=c2\sc3ncnn3c2=O)cc1 -14.6%
CN(C)c1nc(Nc2ccc(Cl)cc2)nc(OCC#N)n1 37.1%
Cc1ccc(C)n1NC(=O)c1ccco1 14.3%
CCC1(C)Cc2c(C#N)c(N)n(-c3ccccc3)c(=O)c2CO1 (centres undefined) 5.33%
O=C1CC(c2ccc(S(=O)(=O)N3CCN(c4ccccc4)CC3)cc2)CN1 (centres undefined) 14.5%
COc1cccc(NC(=O)Cc2nnc(SCC(=O)c3ccccc3)n2C)c1 10.1%
CCCC1CC(C)(C(=O)Cn2[nH]c(=O)ccc2=O)OC1=O (centres undefined) 25.6%
CS(=O)(=O)N(CC(=O)NC1CC1)c1cccc(F)c1 14.7%
COc1ccc2c(c1)CCc1c(C(=O)NCc3cccnc3)noc1-2 -67.9%
CC(=O)Nc1ccc(S(=O)(=O)N(CC(=O)O)Cc2ccccc2)cc1 14.2%
O=S(=O)(NCCc1ccncc1)c1cc(Br)ccc1F 16.5%
